Data reported in PubChem BioAssay AID1159580 (chemical genetic matrix, 2015).
Among all 5,500 compounds or so, about 2,000 (36%) were called active. Roughly 18% stayed inconclusive and do not appear here. No stated cut-off is given here; in the data, active means normalized growth mostly below about 0.91 (no sharp cut-off); inconclusive means no clear call, values can overlap the other calls; inactive means mostly above about 0.92. Some of the results follow.

Assay: chemical genetic growth profiling, strain panel (AID 1159580);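 further: tested at 20 µM; growth read once vehicle control cultures reached saturation at 30 °C; 1 = growth at the plate median or of vehicle wells; lower values mean less growth of the strain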
Conditions: S. cerevisiae deletion strains, growth OD

Measured: normalized growth

CN(C)CCCC1(c2ccc(F)cc2)OCc2cc(C#N)ccc21 (centres undefined)
inactive: locus YAL021C, strain ccr4, active compounds read low 0.999 | locus YAL026C, strain drs2, active compounds read low 0.995 | locus YAL030W, strain snc1, active compounds read low 0.987 | locus YAL040C, strain CLN3, active compounds read low 0.984 | locus YBL061C, strain skt5, active compounds read low 0.991 | locus YBR009C, strain hhf1, active compounds read low 0.979 | locus YBR023C, strain chs3, active compounds read low 0.987 | locus YBR171W, strain sec66, active compounds read low 0.983 | locus YBR231C, strain swc5, active compounds read low 0.981 | locus YBR279W, strain paf1, active compounds read low 0.979 | locus YCL011C, strain gbp2, active compounds read low 0.99 | locus YCL016C, strain dcc1, active compounds read low 0.997 | locus YCL061C, strain MRC1, active compounds read low 0.987 | locus YCL069W, strain vba3, active compounds read low 0.992 | locus YCR088W, strain abp1, active compounds read low 0.983 | locus YDL005C, strain med2, active compounds read low 0.985 | locus YDL040C, strain nat1, active compounds read low 0.985 | locus YDR001C, strain nth1, active compounds read low 0.981 | locus YDR069C, strain doa4, active compounds read low 0.983 | locus YDR137W, strain rgp1, active compounds read low 0.991 | locus YDR159W, strain sac3, active compounds read low 0.985 | locus YDR195W, strain ref2 0.946 | locus YDR297W, strain sur2, active compounds read low 0.993 | locus YDR334W, strain swr1, active compounds read low 0.983 | locus YDR335W, strain msn5, active compounds read low 0.991 | locus YDR392W, strain spt3, active compounds read low 0.894 | locus YEL003W, strain gim4, active compounds read low 0.987 | locus YEL037C, strain rad23, active compounds read low 1 | locus YEL061C, strain CIN8 (second series), active compounds read low 0.986 | locus YER002W, strain NOP16, active compounds read low 0.994 | locus YER015W, strain faa2, active compounds read low 0.985 | locus YER016W, strain bim1, active compounds read low 0.985 | locus YER111C, strain swi4, active compounds read low 0.983 | locus YER155C, strain BEM2 (second series), active compounds read low 0.944 | locus YFR010W, strain ubp6, active compounds read low 0.976 | locus YGL167C, strain pmr1, active compounds read low 0.99 | locus YGL173C, strain kem1, active compounds read low 0.989 | locus YGL227W, strain vid30, active compounds read low 0.989 | locus YGL240W, strain doc1, active compounds read low 0.97 | locus YGL253W, strain hxk2, active compounds read low 0.993 | locus YGR229C, strain SMI1, active compounds read low 1.01 | locus YHR013C, strain ard1, active compounds read low 0.975 | locus YHR027C, strain rpn1, active compounds read low 0.985 | locus YHR030C, strain SLT2, active compounds read low 1.02 | locus YHR079C, strain IRE1, active compounds read low 1.03 | locus YHR142W, strain chs7, active compounds read low 1 | locus YJL092W, strain hpr5, active compounds read low 0.995 | locus YJL095W, strain BCK1 (second series), active compounds read low 0.989 | locus YJL095W, strain BCK1, active compounds read low 1.03 | locus YJL115W, strain asf1, active compounds read low 0.985 | locus YJL129C, strain trk1, active compounds read low 1 | locus YJL154C, strain vps35, active compounds read low 0.989 | locus YJL164C, strain tpk1, active compounds read low 0.987 | locus YJL166W, strain qcr8, active compounds read low 1 | locus YJL187C, strain SWE1, active compounds read low 0.987 | locus YJR066W, strain TOR1, active compounds read low 0.998 | locus YKL160W, strain elf1, active compounds read low 1 | locus YKR026C, strain gcn3, active compounds read low 0.96 | locus YKR091W, strain srl3, active compounds read low 0.991 | locus YLL001W, strain dnm1, active compounds read low 0.994 | locus YLL026W, active compounds read low 0.986 | locus YLL041C, strain sdh2, active compounds read low 0.992 | locus YLR027C, strain aat2, active compounds read low 0.98 | locus YLR113W, strain HOG1, active compounds read low 1.01 | locus YLR221C, strain rsa3, active compounds read low 1 | locus YLR258W, strain gsy2, active compounds read low 0.98 | locus YLR262C, strain YPT6 (second series), active compounds read low 1.05 | locus YLR320W, strain mms22, active compounds read low 0.993 | locus YLR342W, strain FKS1, active compounds read low 0.999 | locus YLR357W, strain rsc2, active compounds read low 0.952 | locus YLR370C, strain arc18, active compounds read low 0.989 | locus YLR384C, strain iki3, active compounds read low 0.98 | locus YML120C, strain ndi1, active compounds read low 0.978 | locus YMR058W, strain fet3, active compounds read low 0.993 | locus YMR125W, strain sto1, active compounds read low 0.951 | locus YMR129W, active compounds read low 0.999 | locus YMR205C, strain PFK2, active compounds read low 0.946 | locus YMR231W, strain pep5, active compounds read low 0.984 | locus YMR263W, strain SAP30, active compounds read low 0.962 | locus YNL071W, strain lat1, active compounds read low 0.99 | locus YNL153C, strain GIM3, active compounds read low 0.997 | locus YNL175C, strain NOP13, active compounds read low 1 | locus YNL183C, strain NPR1, active compounds read low 1 | locus YNL197C, strain WHI3, active compounds read low 1 | locus YNL209W, strain ssb2, active compounds read low 0.992 | locus YNL224C, strain SQS1, active compounds read low 1.02 | locus YNL248C, strain rpa49, active compounds read low 0.99 | locus YNL322C, strain KRE1 (second series), active compounds read low 0.986 | locus YNR049C, strain mso1, active compounds read low 0.982 | locus YOR001W, strain rrp6, active compounds read low 0.987 | locus YOR070C, strain gyp1, active compounds read low 0.985 | locus YOR080W, strain dia2, active compounds read low 0.99 | locus YOR083W, strain WHI5 (second series), active compounds read low 1.01 | locus YOR083W, strain WHI5, active compounds read low 0.999 | locus YOR106W, strain vam3, active compounds read low 1.01 | locus YOR231W, strain MKK1, active compounds read low 1.03 | locus YOR265W, strain rbl2, active compounds read low 0.987 | locus YOR270C, strain vph1, active compounds read low 0.996 | locus YOR290C, strain snf2, active compounds read low 0.985 | locus YPL051W, strain arl3, active compounds read low 0.997 | locus YPL078C, strain atp4, active compounds read low 1 | locus YPL106C, strain sse1, active compounds read low 0.959 | locus YPL240C, strain hsp82, active compounds read low 1 | locus YPL256C, strain CLN2, active compounds read low 1.04
